Measured values published in PubChem BioAssay (NCI).
Compounds without any hit were thinned out: in the full panel of roughly 83,000, 20% have a hit.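 Results are percent growth after 48 hours of single-concentration exposure. 100 means growth as in untreated cells, lower positive values show inhibition; negative values down to -100 show cell death.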 Unmarked numbers belong to inactive results. Active and inactive are the calls of the source. Rule for the calls: active = growth percent below 10; inactive = the rest.

tested on: CCRF-CEM leukemia; test: NCI-60 one-dose screen, 48 h (100 = growth as untreated, 0 = no growth, -100 = all killed); details: 10 µM unless noted

SMILES	growth
N#Cc1c(-c2ccc(Br)cc2)nc2c(N=Nc3ccc(S(N)(=O)=O)cc3)c(N)nn2c1N	-4.46% (active)
CCN(CC)CCN1C(=O)c2c(c3c4ccccc4[nH]c3c3ccc4ccccc4c23)C1=O	-8.15% (active)
O=C(/C=C/c1ccccc1)N(C1CCCCC1)C1CCCCC1	79.6%
CC1(C)CC[C@]2(CO)CC[C@]3(C)[C@](O)([C@H](O)C[C@@H]4[C@@]5(C)CCCNC(C)(C)[C@@H]5CC[C@]43C)[C@@H]2C1	74.6%
Nc1nc(N(Cc2ccccc2)c2ccccc2)c2cn[nH]c2n1	92.6%
CN1CC(c2ccc(Br)cc2)C(C(=O)c2ccc(Br)cc2)C12C(=O)Nc1ccccc12 (configuration not stated)	80.2%
Nc1nc(C(=O)N/N=C/c2ccc(F)cc2)nn1-c1ccc(S(N)(=O)=O)cc1	112%
COc1ccc(-c2nc(SCC(=O)Nc3nc4ccc(C)cc4s3)[nH]c(=O)c2C#N)cc1OC	110%
CNC(=O)NCC1OC(n2cnc3c(NC(=O)Nc4ccccc4)ncnc32)C2OC(=O)CC12 (configuration not stated)	94.1%
COc1ccc(NC(=O)c2ccc(Nc3ncnc4c3cnn4-c3cccc(F)c3)cc2)cc1	97.2%
CC(C)NS(=O)(=O)/N=C1\NC(=O)NC1=C(Cl)Cl	81.4%
Cc1ccc2cnc(N)c(C#Cc3cc(C(=O)Nc4ccc(CN5CCN(C)CC5)c(C(F)(F)F)c4)cnc3C)c2c1	-34.8% (active)
Cc1nn(-c2ccc([N+](=O)[O-])cc2)c2ncnc(N/N=C/c3ccccc3O)c12	-12.4% (active)
CC(C)(C)OC(=O)CN1CCc2c(sc3ncnc(N4CCN(c5ccc(F)cc5)CC4)c23)C1	59.2%
COC(=O)[C@@]1(C)CC[C@]2(C)CC[C@]3(C)C4=CC=C5C(=CC(=O)C(O)=C5C)[C@]4(C)[C@@H](O)C[C@@]3(C)[C@@H]2C1	-2.39% (active)
Cc1cc(Cl)nc(N2CCN(CCNc3ccnc4cc(Cl)ccc34)CC2)n1	63.1%
Cc1ccc(C)c2c1sc1nc(N3CCOCC3)c(C#N)c(=O)n12	83.1%
COc1ccc2c(c1)CC[C@@H]1[C@@H]2CC[C@]2(C)c3c(cc(C#N)c4c3sc3ccccc34)C[C@@H]12	82.3%
C=C1C(=O)O[C@H]2[C@H]1CC/C(COC(=O)NCc1ccc(Cn3c(=O)sn(-c4ccc(I)cc4)c3=O)cc1)=C\CC[C@@]1(C)O[C@@H]21	-14.3% (active)
O=C(O)CC(C(=O)O)/C(=C\c1ccccc1)c1ccccc1 (configuration not stated)	94.6%
CCN(CC)CCOc1ccc(Nc2ncc3cc(-c4c(Cl)cccc4Cl)c(=O)n(CCOC)c3n2)cc1	4.55% (active)
O=C(c1ccc(Br)cc1)C(Br)C(c1ccc(Cl)cc1)C(c1ccccc1)[N+](=O)[O-] (configuration not stated)	90.3%
CN1CCOCCN(C)Cc2ccc3ccc(cc3c2)CN(C)CCOCCN(C)Cc2ccc3ccc(cc3c2)C1	56.3%
COc1ccc(CN2C(=O)OC(C)(COC(C)=O)C2=O)cc1 (configuration not stated)	99.5%
CN(C)c1ccc(/C=N\NC(=O)c2ccc3nc(-c4ccc(Cl)cc4)[nH]c3c2)cc1	21.4%
COCCn1cc(-c2csc(-c3c[nH]c4ccc(F)cc34)n2)c2cccnc21	20.1%
C/C(Cc1ccc(Cl)cc1)=C(\c1ccc(OCCN2CCCCCC2)cc1)c1ccc(OC(=O)c2ccccc2)cc1	-4.75% (active)
